Screens from PubChem.
Sampled rows, rich in hits. Any-hit rate of the full collection: about 8%.
KB-V1 MDR tox: qHTS assay for MDR1-selective chemotherapeutics: Primary screen using the drug-selected MDR subline cells KB-V1; actives 3.4% (n = 400,000); KB-V1 MDR cells viability, CellTiter-Glo, 72 h; Potency, µM (top dose mostly 46.1 µM), hits mostly cytotoxic; AID 1347076, 2019; further: nearly all actives have a fitted effect of over 60% in size
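Potencies derive from concentration-effect curves fitted to normalized luminescence (CellTiter-Glo) of KB-V1 cells treated for 72 h at 37 degrees C in phenol-red-free DMEM containing 10% FBS.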
MCF10A rerep: A quantitative high throughput screen for small molecules that induce DNA re-replication in MCF 10a normal breast cells | MCF 10A DNA re-replication, Hoechst nuclear intensity, 48 h | Potency, µM (top dose mostly 46.1 µM), actives largely listed as activators | actives 2.9% (n = 350,000) | AID 624296, 2012; further: nearly all actives have a fitted effect of over 50% in size
SW480 rerep: A quantitative high throughput screen for small molecules that induce DNA re-replication in SW480 colon adenocarcinoma cells | SW480 DNA re-replication, Hoechst DNA content imaging, 48 h | Potency, µM (series often up to 46.1 µM), usual class: activators | actives 1.8% (n = 340,000) | AID 624297, 2012; further: nearly all actives have a fitted effect of over 55% in size
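Per well, 250 cells were exposed to pinned compound for 48 hr. Nuclear DNA was visualised with Hoechst (40 min, 37 C) and total object intensity recorded by fluorescence scanning.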
HT1080 IDH1KD tx: qHTS for induction of synthetic lethality in tumor cells producing 2HG: qHTS for the HT-1080-IDH1KD cell line | AID 686971, 2013 | Potency, µM (titrated, usually from 46.1 µM), most hits filed as cytotoxic | actives 2% (n = 360,000) | HT-1080 IDH1 knockdown viability, ATP luminescence, 48 h
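Viability of IDH1-knockdown HT-1080 fibrosarcoma cells was assessed by CellTiter-Glo after 48 h at 37 °C with titrated compound; concentration-effect curves were classified by fit quality and response size.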
HT1080NT lethal: qHTS for induction of synthetic lethality in tumor cells producing 2HG: qHTS for the HT-1080-NT fibrosarcoma cell line | HT-1080-NT fibrosarcoma viability, CellTiter-Glo ATP luminescence, 48 h | Potency, µM (titrated, usually from 46.1 µM), hits mostly cytotoxic | actives 1.6% (n = 360,000);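 further: NT is the 2HG producing partner of a matched IDH1 knockdown line; nearly all actives have a fitted effect of over 55% in size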
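Viability by CellTiter-Glo luminescence after 48 h compound exposure at 37C of HT-1080-NT cells (750/well, RPMI, 5% FBS). % activity scaled between DMSO wells and medium-only wells, then curve-fitted and categorized by curve class.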
KB-3-1 cytotox: qHTS assay for MDR1-selective chemotherapeutics: Primary screen using the parental adenocarcinoma cell KB-3-1; KB-3-1 viability, CellTiter-Glo ATP luminescence, 72 h; Potency, µM (highest dose often 46.1 µM), usual class: cytotoxic; actives 1.4% (n = 400,000); AID 1347075, 2019; further: nearly all actives have a fitted effect of over 60% in size
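Cells are dispensed, compounds pinned in, plates held at 37 °C for 72 h, then CellTiter-Glo is added and luminescence read after 10 minutes. Cell line: parental KB-3-1 in phenol-red-free DMEM, 10% FBS.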
Each line names hits and unclear results; the compound was inactive in the other large screens; ! = not confirmed by another sample. The call rests on the fitted dose curve; in most records, active means well fitted curve in the direction sought with a large enough effect; inconclusive means small, poorly fitted or top-dose-only effect, or another doubt; inactive means no such curve, though single readings can be large; an effect the other way counts as inactive or inconclusive.

CC(C)C(NC(=O)c1ccccc1)C(=O)OCc1cc([N+](=O)[O-])cc2c1OCOC2 (stereo not drawn)	none
CCOC(=O)c1c(NC(=O)c2ccco2)n(C2CCCCC2)c2nc3ccccc3nc12	KB-V1 MDR tox inconclusive, HT1080 IDH1KD tx 16µM, HT1080NT lethal inconclusive
O=C(Nc1ccc(N2CCN(C(=O)c3ccccc3)CC2)cc1)c1ccc([N+](=O)[O-])o1	KB-V1 MDR tox inconclusive, MCF10A rerep inconclusive, HT1080 IDH1KD tx inconclusive, HT1080NT lethal 7.31µM
Cc1ccccc1-c1nnc(SCC(=O)NC2CCCCC2)o1	none
O=C(CN1C(=O)NC2(CCCCCC2)C1=O)N1CCN(c2ccc(F)cc2)CC1	none
C[C@H](NC(=O)c1ccco1)C(=O)Nc1nnc(SCc2ccccc2)s1	MCF10A rerep inconclusive
O=C(Nc1ccc(F)cc1F)N1CCCN(c2ccc([N+](=O)[O-])cn2)CC1	none
CCOc1ccc(-n2c(C)cc(C(=O)CCl)c2C)cc1	KB-V1 MDR tox inconclusive, MCF10A rerep 12µM, SW480 rerep 9.2µM, HT1080 IDH1KD tx 8.2µM, HT1080NT lethal 7.3µM, KB-3-1 cytotox 4.6µM
O=C1OCC(CO)(CO)N=C1NNc1ccccc1Cl	HT1080NT lethal 10µM
COc1ccc2c(c1)CCC1C2=NN(/C(C)=C\C(C)=O)C1c1ccc(F)cc1 (stereo not drawn)	SW480 rerep inconclusive
Cc1cc(C)n(CCNC(=O)[C@H]2O[C@@H](n3ccc(N)nc3=O)[C@H](O)[C@@H]2O)n1	none (no result: MCF10A rerep, SW480 rerep)
Cc1cc(C(=O)COc2cccnc2[N+](=O)[O-])c(C)n1-c1ccccc1	HT1080 IDH1KD tx inconclusive
OCC1(Cc2ccccc2)CCCN(Cc2ccc(-c3ccco3)cc2)C1 (stereo not drawn)	MCF10A rerep inconclusive, HT1080 IDH1KD tx inconclusive, HT1080NT lethal inconclusive
CCOC(=O)C1=C(CSc2nc3ccccc3s2)NC(=O)NC1c1ccc(OC)cc1 (stereo not drawn)	KB-V1 MDR tox 16µM, HT1080 IDH1KD tx inconclusive, HT1080NT lethal inconclusive, KB-3-1 cytotox inconclusive
Cc1cccc(NC(=S)NC2CC3CCCC(C2)N3CC(C)C)c1C (stereo not drawn)	KB-V1 MDR tox 21µM
C=C[C@@H]1c2ccccc2N(S(=O)(=O)c2ccc(C)cc2)[C@H](c2ccc(OC(C)=O)cc2)C1(C#N)C#N	KB-V1 MDR tox inconclusive, MCF10A rerep inconclusive, SW480 rerep inconclusive, HT1080 IDH1KD tx inconclusive, HT1080NT lethal inconclusive, KB-3-1 cytotox 18µM!
O=C(Nc1ccccc1)c1ccc(CN2CCc3ccccc3C2)cc1	KB-V1 MDR tox inconclusive, MCF10A rerep inconclusive, KB-3-1 cytotox inconclusive
Cc1ccc(/C=N/NC(=O)CSc2nnc(-c3ccc(Cl)cc3)n2-c2ccc(Cl)cc2)o1	KB-V1 MDR tox inconclusive, SW480 rerep inconclusive, HT1080 IDH1KD tx inconclusive, HT1080NT lethal 18µM, KB-3-1 cytotox inconclusive
CCC(C(=O)Nc1nccs1)c1ccccc1 (stereo not drawn)	none
COc1ccc(NC(=O)c2c(Cl)n(C)c3ccccc23)cc1	KB-V1 MDR tox 5.8µM, MCF10A rerep 16.4µM, SW480 rerep inconclusive, HT1080 IDH1KD tx inconclusive, HT1080NT lethal 18.4µM, KB-3-1 cytotox 2.91µM
CCOC(=O)c1sc(/N=C/c2c(O)ccc3ccccc23)cc1C	MCF10A rerep 15µM
NC(=O)c1c(NC(=O)CSc2nnc(Cc3ccccc3)n2Cc2ccco2)sc2c1CCC2	KB-V1 MDR tox 15µM, HT1080 IDH1KD tx inconclusive
NNC(=O)CNC(c1ccccc1)c1cc(Br)ccc1NC(=O)c1cccc(Cl)c1 (stereo not drawn)	MCF10A rerep inconclusive, SW480 rerep inconclusive
Cn1c(C(=O)N2CCCc3ccccc32)cc2sccc21	KB-V1 MDR tox 14.6µM, KB-3-1 cytotox inconclusive
O=C(Nc1cccc(Br)c1)c1ccn[nH]1	KB-V1 MDR tox inconclusive, KB-3-1 cytotox 11µM
COc1ccc(NC2c3ccccc3C(=O)N2c2ccccn2)cc1 (stereo not drawn)	none
C/C(=N\Nc1cc(-c2ccccc2)nc(-c2ccccc2)n1)c1ccc(O)c(C)c1	KB-V1 MDR tox inconclusive, MCF10A rerep 7.3µM, SW480 rerep inconclusive, HT1080 IDH1KD tx 23µM, HT1080NT lethal inconclusive
Cc1cccc(CN2CCc3c([nH]c4ccccc34)C2CC(C)C)n1 (stereo not drawn)	MCF10A rerep 18µM, SW480 rerep inconclusive, HT1080 IDH1KD tx inconclusive
CCCNC(=O)Cn1sc2nc(C)cc(C)c2c1=O	MCF10A rerep inconclusive, SW480 rerep inconclusive, HT1080 IDH1KD tx inconclusive, KB-3-1 cytotox inconclusive
C#CCOCCOCCOCCNc1nc(N2CCN(C(=O)CCCCCCCCCCNC(=O)[C@H](CCCCN)n3cc(C[C@@H](C)CC)nn3)CC2)nc(N2CCN(C(=O)CCCCCCCCCCNC(=O)[C@@H]([C@H](C)O)n3cc(C)nn3)CC2)n1	KB-V1 MDR tox 9.2µM, MCF10A rerep 12µM, HT1080 IDH1KD tx inconclusive, HT1080NT lethal inconclusive, KB-3-1 cytotox inconclusive
CC(C)(C)c1ccc(C(=O)NCCCN2CCN(CCCNC(=O)c3ccc(C(C)(C)C)cc3)CC2)cc1	KB-V1 MDR tox 18µM, MCF10A rerep 16µM, SW480 rerep inconclusive, HT1080 IDH1KD tx inconclusive, HT1080NT lethal 18µM, KB-3-1 cytotox inconclusive
O=C(CSCc1ccccc1)N1CCN(c2ccc(F)cc2)CC1	KB-V1 MDR tox inconclusive, MCF10A rerep 26µM
COc1ccc(N2C(=O)CS(=O)(=O)C23C(=O)N(Cc2c(F)cccc2Cl)c2ccccc23)cc1 (stereo not drawn)	none (no result: MCF10A rerep, SW480 rerep, HT1080 IDH1KD tx, HT1080NT lethal)
O=C(CCl)Nc1ccc(-c2ccccc2)cc1	KB-V1 MDR tox inconclusive, MCF10A rerep 16.4µM, SW480 rerep inconclusive, HT1080 IDH1KD tx 9.2µM, HT1080NT lethal 4.61µM, KB-3-1 cytotox inconclusive
CCOC(=O)N1CCN(c2nc(-c3ccccc3)c3ccccc3n2)CC1	MCF10A rerep 8.2µM, SW480 rerep 16µM, HT1080NT lethal inconclusive
Cc1c(C(C)C)c(=O)n(-c2ccccc2)n1C	none (no result: KB-V1 MDR tox, HT1080 IDH1KD tx, HT1080NT lethal, KB-3-1 cytotox)
CCCCNC(=O)CC1S/C(=N/N=C/c2ccc(OC)cc2)NC1=O (stereo not drawn)	none
CCOc1ccc(N(CC(=O)NCc2cccc(OC)c2)S(=O)(=O)c2c(C)noc2C)cc1	KB-V1 MDR tox 7.3µM
CC1Cc2ccccc2N1C(=S)NC(=O)c1cccc(Br)c1 (stereo not drawn)	KB-V1 MDR tox inconclusive, KB-3-1 cytotox inconclusive
N#CC(C#N)=C/C=C(\Nc1ccc(Cl)cc1)c1ccc(Cl)cc1	none
COCCNC(=O)c1cc(-c2cccs2)on1	KB-V1 MDR tox 21µM, KB-3-1 cytotox 21µM
COc1ccc(C2C(=O)N(CCc3ccccc3)CC(=O)N2C2CCCC2)cc1 (stereo not drawn)	KB-V1 MDR tox 3.66µM
CCOc1ccccc1CN1CCNC(=O)C1CC(=O)N(C)Cc1nonc1C (stereo not drawn)	none
O=c1c2ccsc2ncn1Cc1cccc(C(F)(F)F)c1	none
